Results as given in PubChem BioAssay (EPA / NIEHS).
Results filed as inconclusive are left out. Activity calls are given as the source filed them. How the source made its calls: active means hit-call score of the fitted dose curve at least 0.9, where 1 is the maximum; inconclusive means response in the unintended direction; inactive means score below 0.9.

Biological target: mouse Estrogen Receptor alpha (Era), Esr1 (gene 13982) (UniProt P19785)
Assay: NVS_NR_mERa: NovaScreen (NVS) Nuclear Receptor Binding Assay for mouse Estrogen Receptor alpha (Era) (AID 2283378);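 further: hit means loss of bound radioligand signal relative to DMSO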
Outline: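 Filter scintillation counts of bound radioligand, measured 18 h post-dose, gave the readout; decreased signal relative to DMSO controls indicated displacement from mouse Era. Primary screen ran in duplicate at 25 uM; active chemicals were retested across concentrations.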

Chain of mouse Estrogen Receptor alpha (Era), Esr1 (gene 13982) (P19785 whole entry, looked up): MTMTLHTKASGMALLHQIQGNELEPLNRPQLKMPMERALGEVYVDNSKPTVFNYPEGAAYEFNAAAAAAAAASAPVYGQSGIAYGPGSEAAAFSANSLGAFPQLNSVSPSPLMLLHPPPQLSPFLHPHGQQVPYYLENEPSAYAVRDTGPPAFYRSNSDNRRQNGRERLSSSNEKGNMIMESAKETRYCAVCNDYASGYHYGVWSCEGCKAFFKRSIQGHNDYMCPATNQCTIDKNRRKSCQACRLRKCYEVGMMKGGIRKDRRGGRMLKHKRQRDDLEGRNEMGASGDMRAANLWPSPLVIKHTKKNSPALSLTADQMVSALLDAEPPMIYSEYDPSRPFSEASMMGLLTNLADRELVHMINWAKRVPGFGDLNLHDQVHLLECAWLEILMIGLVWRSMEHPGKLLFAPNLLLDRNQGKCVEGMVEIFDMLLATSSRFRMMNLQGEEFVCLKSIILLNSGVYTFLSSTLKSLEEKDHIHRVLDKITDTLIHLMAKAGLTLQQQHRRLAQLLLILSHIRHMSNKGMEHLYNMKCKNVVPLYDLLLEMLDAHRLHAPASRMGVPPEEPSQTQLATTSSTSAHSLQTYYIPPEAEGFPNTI

SMILES | outcome
CC1(C)NC(=O)NC1=O | inactive
Cc1ccccc1Cl | inactive
COc1cc(C=O)ccc1O | inactive
CN[C@H]1CC[C@@H](c2ccc(Cl)c(Cl)c2)c2ccc(S(N)(=O)=O)cc21 | inactive
C[Si]1(C)O[Si](C)(C)O[Si](C)(C)O[Si](C)(C)O1 | inactive
CCCCCCC(=O)OCC | inactive

Biological target: Agonist Androgen Response Element (ARE), AR (gene 367) (UniProt P10275)
Assay: OT_AR_ARELUC_AG_1440: Odyssey Thera (OT) 24-hour CHO-K1 Luciferase Assay for Agonist Androgen Response Element (ARE) (AID 2283379)
Outline: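 Seed CHO-K1 cells; dose compounds for 24 h; add D-luciferin plus ATP in PBS; read luminescence. Signal increase relative to vehicle defines agonist activity, with at least 3 replicate wells per sample.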

Chain of Agonist Androgen Response Element (ARE), AR (gene 367) (P10275 whole entry, looked up): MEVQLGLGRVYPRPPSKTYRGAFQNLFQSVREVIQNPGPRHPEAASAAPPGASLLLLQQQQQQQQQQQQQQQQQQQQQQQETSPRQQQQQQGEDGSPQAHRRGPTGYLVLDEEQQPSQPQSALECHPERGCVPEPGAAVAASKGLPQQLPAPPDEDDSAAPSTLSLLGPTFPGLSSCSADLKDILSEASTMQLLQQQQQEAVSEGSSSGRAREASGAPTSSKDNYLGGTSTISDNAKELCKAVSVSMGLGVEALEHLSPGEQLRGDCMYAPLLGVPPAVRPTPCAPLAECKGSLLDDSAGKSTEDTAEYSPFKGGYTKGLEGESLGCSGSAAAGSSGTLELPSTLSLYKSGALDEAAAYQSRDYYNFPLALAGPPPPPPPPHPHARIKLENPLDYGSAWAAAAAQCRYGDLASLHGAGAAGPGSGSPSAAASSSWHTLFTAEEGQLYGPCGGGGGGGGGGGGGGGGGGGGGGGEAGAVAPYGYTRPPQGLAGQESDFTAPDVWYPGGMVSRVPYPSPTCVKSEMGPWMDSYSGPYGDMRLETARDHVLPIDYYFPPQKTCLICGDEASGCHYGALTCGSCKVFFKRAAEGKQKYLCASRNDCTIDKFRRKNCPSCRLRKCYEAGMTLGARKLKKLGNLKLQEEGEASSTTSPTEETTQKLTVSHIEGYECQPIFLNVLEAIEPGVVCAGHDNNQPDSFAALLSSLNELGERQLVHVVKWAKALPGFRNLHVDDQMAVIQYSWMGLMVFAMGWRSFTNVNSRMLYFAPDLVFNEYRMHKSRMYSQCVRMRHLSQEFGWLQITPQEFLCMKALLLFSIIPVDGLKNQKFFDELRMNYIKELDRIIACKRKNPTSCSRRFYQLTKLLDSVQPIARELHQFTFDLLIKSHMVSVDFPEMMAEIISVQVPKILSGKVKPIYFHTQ

SMILES | outcome | AC50
Cc1ccc(C)c(C)c1 | inactive | 
CC(=O)Oc1ccccc1C(=O)O | inactive | 
Cc1ccccc1Cl | inactive | 
Cc1cccc(C)c1O | inactive | 
COc1cc(C=O)ccc1O |  | 50 µM (active)
CNC(=O)[C@H]1O[C@@H](n2cnc3c(NCc4cc(Cl)ccc4OCc4cc(C)no4)ncnc32)[C@H](O)[C@@H]1N | inactive | 
CN[C@H]1CC[C@@H](c2ccc(Cl)c(Cl)c2)c2ccc(S(N)(=O)=O)cc21 | inactive | 
Cc1cc(NC(=O)C(=O)O)cc(C)c1Oc1ccc(O)c2c1CCC2 | inactive | 
COc1ccc(C)cc1N | inactive | 
Cc1cccc([N+](=O)[O-])c1C | inactive | 
COCCOCCOC | inactive | 

Biological target: Estrogen receptor beta (Homo sapiens) (UniProt Q92731)
Assay: OT_ER_ERbERb_1440: Odyssey Thera (OT) 24-hour HEK293T Protein-Complementation Assay for Estrogen Receptor-beta/-beta Homodimer (AID 2283380);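 further: fluorescence gain from ER beta LBD homodimer complementation read by laser scanning cytometry; scored as signal increase over DMSO baseline for both agonists and antagonists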
Outline: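 HEK293T cells stably expressing human ER-beta LBD (aa 310-547) PCA homodimer pair, dosed 24 h; formaldehyde-fixed, Draq5-stained. Readout: increase in nuclear (agonist) or nuclear plus cytoplasmic (antagonist) fluorescence intensity versus DMSO, gain-of-signal fitting.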

Chain of Estrogen receptor beta (Homo sapiens) (Q92731 whole entry, looked up, the tested form may be a part): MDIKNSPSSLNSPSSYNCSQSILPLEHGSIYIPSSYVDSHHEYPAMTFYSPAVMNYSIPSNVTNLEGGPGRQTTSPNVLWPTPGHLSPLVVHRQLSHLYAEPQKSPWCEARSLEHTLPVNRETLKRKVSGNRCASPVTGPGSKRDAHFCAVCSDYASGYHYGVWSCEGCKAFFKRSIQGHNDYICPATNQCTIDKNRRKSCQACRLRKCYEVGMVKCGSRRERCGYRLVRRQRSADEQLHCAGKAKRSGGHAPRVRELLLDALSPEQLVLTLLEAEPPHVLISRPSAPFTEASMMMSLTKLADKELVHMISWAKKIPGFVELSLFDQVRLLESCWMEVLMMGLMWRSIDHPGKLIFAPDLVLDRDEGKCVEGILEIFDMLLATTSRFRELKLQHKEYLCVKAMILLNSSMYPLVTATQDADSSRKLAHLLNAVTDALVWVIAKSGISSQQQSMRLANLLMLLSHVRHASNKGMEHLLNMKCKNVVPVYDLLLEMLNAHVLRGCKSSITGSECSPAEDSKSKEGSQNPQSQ

SMILES | outcome | AC50
CCCCOC(=O)CCCCCCCCC(=O)OCCCC | inactive | 
NS(=O)(=O)c1cc2c(cc1Cl)NCNS2(=O)=O | inactive | 
Cc1ccc(C)c(C)c1 | inactive | 
CC(=O)Oc1ccccc1C(=O)O | inactive | 
O=c1c(O)c(-c2ccc(O)c(O)c2)oc2cc(O)cc(O)c12 |  | 19.2 µM (active)
O=C(O)CCCCC(=O)O | inactive | 
Cc1ccc(N(C)C)cc1 | inactive | 
CCCCCCCC=O | inactive | 
Clc1cc(Cl)c(Cl)cc1Cl | inactive | 
CCCCCCCCCCC | inactive | 
COCCOC[C@H](CC1(C(=O)NC2CCC(C(=O)O)CC2)CCCC1)C(=O)Oc1ccc2c(c1)CCC2 (some centres undefined) | inactive | 
C1CCC(SSC2CCCCC2)CC1 | inactive | 
Cc1cccc(C)c1O | inactive | 
CCCCCCCCCCCCCO | inactive | 
COc1cc(C=O)ccc1O | inactive | 
CNC(=O)[C@H]1O[C@@H](n2cnc3c(NCc4cc(Cl)ccc4OCc4cc(C)no4)ncnc32)[C@H](O)[C@@H]1N | inactive | 

SMILES | outcome | AC50
O=c1[nH]cc(F)c(=O)[nH]1 | inactive | 
CC(C)c1ccc(C(=O)N=C(N)N)cc1S(C)(=O)=O | inactive | 
CC(=O)OCCOCCOCCOC(C)=O | inactive | 
CN[C@H]1CC[C@@H](c2ccc(Cl)c(Cl)c2)c2ccc(S(N)(=O)=O)cc21 | inactive | 
CCCCCCCCCCCC(=O)OC | inactive | 
CCCCCCOCCO | inactive | 
Cc1cccc([N+](=O)[O-])c1C | inactive | 
C[Si]1(C)O[Si](C)(C)O[Si](C)(C)O[Si](C)(C)O1 | inactive | 
Nc1ccccc1N | inactive | 
CCCCc1ccc2c(n1)[C@@H](c1ccc(OC)cc1C[C@H](C)C(=O)O)[C@H](C(=O)O)[C@H]2c1ccc2c(c1)OCO2 | inactive | 
Cc1oc(-c2ccccc2)nc1CCOc1cccc2c1ccn2CCC(=O)O | inactive | 
CCCCCCC(=O)OCC | inactive | 
Oc1ccc2ccccc2c1N=Nc1ccccc1 | inactive | 
COCCOCCOC | inactive | 
COc1cc(-c2nc(NC(=O)c3cc4cc(C)cc(C)c4n3CC(=O)O)sc2CCC2CCCCC2)c(OC)cc1Cl | inactive | 
CCCCCCCCCCO | inactive | 
